# From the supplement of paper PMC10037445
# In all, about 2,900 compounds were measured (“NF-kB SEAP reporter activity, fold change vs agonist alone”: median about 0.99, highest 2% from about 2.6 on). For the sample, the highest values were picked, then their nearest neighbours and some compounds at random.
# Tests used:
# [1] = tested on: RAW-Dual; assay: NF-kB SEAP reporter activity, fold change vs agonist alone; higher = enhanced NF-kB activity; conditions: cytotoxicity flag (confluency mask): not cytotoxic
# Method in brief: (§1)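 RAW-Dual macrophages were seeded in DMEM at 50,000 cells/well in 384-well plates, given 50 nL of library stock by pin tool, and given a PRR agonist 1 h later. Plates were held at 37 °C, 5% CO2 for 20 hours, after which supernatant was read for IRF by QuantiLuc luminescence and for NF-κB by QuantiBlue absorbance at 620 nm. Reporter activity is expressed as fold change over wells that received agonist alone. A well was called cytotoxic when IncuCyte confluency fell below 70% of agonist controls in both mask sets.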
# [2] = tested on: RAW-Dual; assay: NF-kB SEAP reporter activity, fold change vs agonist alone; cytotoxicity flag (confluency mask): not cytotoxic; higher = enhanced NF-kB activity
# Method in brief: as §1
# [3] = library stock concentration (final ~1000-fold dilution): 10 mM water, agonist: Imiquimod (TLR7) […]
# [4] = library stock concentration (final ~1000-fold dilution): 10 mM water, agonist: MPLA (TLR4) […]
# [5] = agonist: ODN 1826 (TLR9) 0.5 ug/mL
# [6] = agonist: Pam2CSK4 (TLR2/6) 0.1 ug/mL
# [7] = agonist: Pam3CSK4 (TLR2/1) 0.1 ug/mL
# [8] = library stock concentration (final ~1000-fold dilution): 10 mM, agonist: Imiquimod (TLR7) […]
# [9] = library stock concentration (final ~1000-fold dilution): 10 mM, agonist: MPLA (TLR4) […]
smiles,measurement,setting,value
CN1CCOC(c2ccccc2)c2ccccc2C1.Cl (stereo unspecified),NF-kB SEAP reporter activity,[1]; [3],1.12
same,NF-kB SEAP reporter activity,[1]; [4],1.03
CN1CCOC(c2ccccc2)c2ccccc2C1.Cl (stereo unspecified) (library stock concentration (final ~1000-fold dilution): 10 mM water),NF-kB SEAP reporter activity,[2]; agonist: LPS (TLR4) 0.1 ug/mL,1.36
same,NF-kB SEAP reporter activity,[2]; [5],0.943
same,NF-kB SEAP reporter activity,[2]; [6],1.05
same,NF-kB SEAP reporter activity,[2]; [7],0.969
COc1ccc(S(=O)(=O)N(C(C)=O)c2ccccc2/C=C/c2cc[n+]([O-])cc2)cc1 (library stock concentration (final ~1000-fold dilution): 10 mM),NF-kB SEAP reporter activity,[2]; agonist: LPS (TLR4) 0.1 ug/mL,1.85
same,NF-kB SEAP reporter activity,[2]; [5],2.59
same,NF-kB SEAP reporter activity,[2]; [6],1.94
same,NF-kB SEAP reporter activity,[2]; [7],1.43
COc1ccc(S(=O)(=O)N(CCO)c2ccccc2CN(C)CC=Cc2ccc(Cl)cc2)cc1,NF-kB SEAP reporter activity,[1]; [8],0.802
same,NF-kB SEAP reporter activity,[1]; [9],1.07
COc1ccc(S(=O)(=O)N(C(C)=O)c2ccccc2/C=C/c2cc[n+]([O-])cc2)cc1,NF-kB SEAP reporter activity,[1]; [8],2.17
same,NF-kB SEAP reporter activity,[1]; [9],1.61
COc1ccc(S(=O)(=O)N(CCO)c2ccccc2CN(C)CC=Cc2ccc(Cl)cc2)cc1 (library stock concentration (final ~1000-fold dilution): 10 mM),NF-kB SEAP reporter activity,[2]; agonist: LPS (TLR4) 0.1 ug/mL,0.958
same,NF-kB SEAP reporter activity,[2]; [5],0.257
same,NF-kB SEAP reporter activity,[2]; [6],0.537
same,NF-kB SEAP reporter activity,[2]; [7],0.372
C=C1C(CO)C(O)CC1n1cnc2c(=O)nc(N)[nH]c21 (stereo unspecified),NF-kB SEAP reporter activity,[1]; [9],1.07
C=C1C(CO)C(O)CC1n1cnc2c(=O)nc(N)[nH]c21 (stereo unspecified) (library stock concentration (final ~1000-fold dilution): 10 mM),NF-kB SEAP reporter activity,[2]; agonist: LPS (TLR4) 0.1 ug/mL,1.32
same,NF-kB SEAP reporter activity,[2]; [5],0.996
same,NF-kB SEAP reporter activity,[2]; [6],1.37
same,NF-kB SEAP reporter activity,[2]; [7],0.846
CNC1C(O)C(OC2C(NC(=O)C(O)CN)CC(N)C(OC3OC(CN)C(O)C(O)C3O)C2O)OCC1(C)O.O=S(=O)(O)O (stereo unspecified) (library stock concentration (final ~1000-fold dilution): 10 mM water),NF-kB SEAP reporter activity,[2]; agonist: LPS (TLR4) 0.1 ug/mL,1.03
same,NF-kB SEAP reporter activity,[2]; [5],1.09
same,NF-kB SEAP reporter activity,[2]; [6],1.3
same,NF-kB SEAP reporter activity,[2]; [7],1.14
CNC1C(O)C(OC2C(NC(=O)C(O)CN)CC(N)C(OC3OC(CN)C(O)C(O)C3O)C2O)OCC1(C)O.O=S(=O)(O)O (stereo unspecified),NF-kB SEAP reporter activity,[1]; [3],0.944
same,NF-kB SEAP reporter activity,[1]; [4],1.01
COc1ccc(C(NC(=O)c2cnc(-c3cccnn3)nc2O)c2ccc(OC)cc2)cc1,NF-kB SEAP reporter activity,[1]; [8],0.974
same,NF-kB SEAP reporter activity,[1]; [9],1.03
COc1ccc(C(NC(=O)c2cnc(-c3cccnn3)nc2O)c2ccc(OC)cc2)cc1 (library stock concentration (final ~1000-fold dilution): 10 mM),NF-kB SEAP reporter activity,[2]; agonist: LPS (TLR4) 0.1 ug/mL,2.9
same,NF-kB SEAP reporter activity,[2]; [5],0.861
same,NF-kB SEAP reporter activity,[2]; [6],0.898
same,NF-kB SEAP reporter activity,[2]; [7],1.02
O=C(O)c1ccc(Br)c(O)c1,NF-kB SEAP reporter activity,[1]; [9],1.11
O=C(O)c1ccc(Br)c(O)c1 (library stock concentration (final ~1000-fold dilution): 10 mM),NF-kB SEAP reporter activity,[2]; agonist: LPS (TLR4) 0.1 ug/mL,1.11
same,NF-kB SEAP reporter activity,[2]; [5],0.975
same,NF-kB SEAP reporter activity,[2]; [6],1.09
same,NF-kB SEAP reporter activity,[2]; [7],0.729
O=C(/C=C/c1ccc(O)c(O)c1)O[C@@H]1CC(O)(C(=O)O)C[C@@H](OC(=O)/C=C/c2ccc(O)c(O)c2)C1O (stereo partly specified),NF-kB SEAP reporter activity,[1]; [8],0.841
same,NF-kB SEAP reporter activity,[1]; [9],1.01
O=C(/C=C/c1ccc(O)c(O)c1)O[C@@H]1CC(O)(C(=O)O)C[C@@H](OC(=O)/C=C/c2ccc(O)c(O)c2)C1O (stereo partly specified) (library stock concentration (final ~1000-fold dilution): 10 mM),NF-kB SEAP reporter activity,[2]; agonist: LPS (TLR4) 0.1 ug/mL,1.24
same,NF-kB SEAP reporter activity,[2]; [5],1.04
same,NF-kB SEAP reporter activity,[2]; [6],1.11
same,NF-kB SEAP reporter activity,[2]; [7],1.18
CC(C)NC(=O)C1CCC(n2c(=NC(=O)c3ccc(F)cc3)[nH]c3ccc(CN4CCC(C(C)(C)O)CC4)cc32)CC1 (stereo unspecified) (library stock concentration (final ~1000-fold dilution): 10 mM),NF-kB SEAP reporter activity,[2]; agonist: LPS (TLR4) 0.1 ug/mL,1.17
same,NF-kB SEAP reporter activity,[2]; [5],0.713
same,NF-kB SEAP reporter activity,[2]; [6],1.24
same,NF-kB SEAP reporter activity,[2]; [7],2.16
CC(C)NC(=O)C1CCC(n2c(=NC(=O)c3ccc(F)cc3)[nH]c3ccc(CN4CCC(C(C)(C)O)CC4)cc32)CC1 (stereo unspecified),NF-kB SEAP reporter activity,[1]; [8],1.44
same,NF-kB SEAP reporter activity,[1]; [9],0.822
Cc1cc(Nc2nc(NC(C)c3ccc(F)cc3)c(C#N)cc2F)n[nH]1 (stereo unspecified),NF-kB SEAP reporter activity,[1]; [8],1
same,NF-kB SEAP reporter activity,[1]; [9],0.984
Cc1cc(Nc2nc(NC(C)c3ccc(F)cc3)c(C#N)cc2F)n[nH]1 (stereo unspecified) (library stock concentration (final ~1000-fold dilution): 10 mM),NF-kB SEAP reporter activity,[2]; agonist: LPS (TLR4) 0.1 ug/mL,1.87
same,NF-kB SEAP reporter activity,[2]; [5],0.965
same,NF-kB SEAP reporter activity,[2]; [6],1.44
same,NF-kB SEAP reporter activity,[2]; [7],0.993
Cc1cc(Nc2cc(Cl)nc(Oc3ccc([N+](=O)[O-])cc3)n2)n[nH]1 (library stock concentration (final ~1000-fold dilution): 10 mM),NF-kB SEAP reporter activity,[2]; agonist: LPS (TLR4) 0.1 ug/mL,3.28
same,NF-kB SEAP reporter activity,[2]; [5],2.32
same,NF-kB SEAP reporter activity,[2]; [6],1.82
same,NF-kB SEAP reporter activity,[2]; [7],2.92
Cc1cc(Nc2cc(Cl)nc(Oc3ccc([N+](=O)[O-])cc3)n2)n[nH]1,NF-kB SEAP reporter activity,[1]; [8],1.24
same,NF-kB SEAP reporter activity,[1]; [9],2.16
O=C(O)[C@H](O)Cc1ccc(O)c(O)c1,NF-kB SEAP reporter activity,[1]; [3],0.919
same,NF-kB SEAP reporter activity,[1]; [4],1.04
O=C(O)[C@H](O)Cc1ccc(O)c(O)c1 (library stock concentration (final ~1000-fold dilution): 10 mM water),NF-kB SEAP reporter activity,[2]; agonist: LPS (TLR4) 0.1 ug/mL,1.19
same,NF-kB SEAP reporter activity,[2]; [5],1.22
same,NF-kB SEAP reporter activity,[2]; [6],1.1
same,NF-kB SEAP reporter activity,[2]; [7],1
COc1nc2ccc(Br)cc2cc1C(c1ccccc1)C(O)(CCN(C)C)c1cccc2ccccc12 (stereo unspecified) (library stock concentration (final ~1000-fold dilution): 10 mM),NF-kB SEAP reporter activity,[2]; agonist: LPS (TLR4) 0.1 ug/mL,0.761
same,NF-kB SEAP reporter activity,[2]; [5],0.86
same,NF-kB SEAP reporter activity,[2]; [6],0.78
same,NF-kB SEAP reporter activity,[2]; [7],0.531
COc1nc2ccc(Br)cc2cc1C(c1ccccc1)C(O)(CCN(C)C)c1cccc2ccccc12 (stereo unspecified),NF-kB SEAP reporter activity,[1]; [8],0.771
same,NF-kB SEAP reporter activity,[1]; [9],0.783
